Screening data (PubChem BioAssay)
Only some compounds are listed: those with a hit (about 2.4% of all), similar ones and a draw of the others.
SENP6 inh: inhibitors of human SENP6 protease; hit rate 1.8% among 330,000; Recombinant SENP6 catalytic domain, aminoluciferin luminescence; inhibition, % at 10 µM;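 active = inhibition above about 50% at the single tested dose, limit read from the data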
SENP8 block-1: SENP8 protease inhibition; AID 2540; inhibition, % at 10 µM; Q96LD8; hit rate 1.2% among 330,000; purified SENP8, Z-RLRGG-aminoluciferin cleavage, luminescence; in the data active = inhibition above about 50%
Target sequence (Q96LD8 whole entry, looked up): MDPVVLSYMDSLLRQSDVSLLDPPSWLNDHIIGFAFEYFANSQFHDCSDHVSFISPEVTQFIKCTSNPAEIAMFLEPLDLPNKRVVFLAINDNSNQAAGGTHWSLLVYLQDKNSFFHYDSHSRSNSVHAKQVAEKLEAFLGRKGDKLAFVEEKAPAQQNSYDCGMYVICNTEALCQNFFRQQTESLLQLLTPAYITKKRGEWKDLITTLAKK
SENP8 block-2: SENP8 (human) protease inhibition; Q96LD8; recombinant SENP8, Nedd8 substrate fluorescence; inhibition, % at 20 µM; hit rate 0.64% among 360,000; in the data active = inhibition mostly above about 40%, no sharp cut-off; inactive = mostly below about 27%
SENP7 inh: inhibitors of human SENP7 protease. Q9BQF6. recombinant SENP7, Z-RLRGG-aminoluciferin luminescence, 40 min. inhibition, % at 5 µM. hit rate 1.5% among 330,000;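 active = inhibition above about 50% at the single test dose, limit read from the data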
Platelet DG rel: modulates dense granule release in human platelets. AID 1663. inhibition, %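 (compounds screened at 7.5 µM in platelet-rich plasma)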. human platelet-rich plasma, SFLLRN dense granule ATP release, luminescence. hit rate 0.22% among 300,000;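 active = mean replicate score, as percent of positive control, at or above 50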
SENP8 conf: confirmation of human SENP8 protease inhibitors | shares compounds with SENP7 inh | Recombinant SENP8, Z-RLRGG-aminoluciferin luminescence, 60 min | inhibition, % at 12.5 µM | hit rate 40% among 6,200;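 active = mean inhibition across replicates above about 50%, limit read from the data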
SENP6 confirm: human SENP6 inhibition, confirmed; shares compounds with SENP7 inh; recombinant SENP6, Z-RLRGG-aminoluciferin luminescence; inhibition, % at 12.5 µM; hit rate 58% among 6,200; AID 488915
SENP7 conf: human SENP7 inhibition, confirmed | recombinant SENP7, Z-RLRGG-aminoluciferin luminescence, 40 min | hit rate 69% among 6,200 | shares compounds with SENP7 inh | inhibition, % at 12.5 µM | AID 488917
Casp3 SENP sel: inhibits human caspase-3 in SENP selectivity test; shares compounds with SENP7 inh; purified caspase-3, Z-DEVD-aminoluciferin luminescence, 60 min; inhibition, % at 12.5 µM; hit rate 60% among 6,200; AID 488918;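 active = mean inhibition above about 50%, limit read from the data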
Target sequence (P42574 28-227 limits assumed): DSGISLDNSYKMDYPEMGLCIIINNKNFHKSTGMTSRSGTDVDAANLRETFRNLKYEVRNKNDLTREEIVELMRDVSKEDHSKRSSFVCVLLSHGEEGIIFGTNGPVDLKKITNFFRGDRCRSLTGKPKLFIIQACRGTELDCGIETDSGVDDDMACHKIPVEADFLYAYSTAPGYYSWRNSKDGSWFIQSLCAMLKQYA
Luc interf: counter-screen for SENP inhibitors: luminescence interference; inhibition, % at 12.5 µM; hit rate 39% among 6,200; Pre-incubated SENP8/Z-RLRGG-aminoluciferin, luciferase luminescence interference; AID 488919; shares compounds with SENP7 inh;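 active = mean inhibition above about 50% when retested at one dose, limit read from the data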
Each line names hits and unclear results; the compound was inactive in the other large screens (follow-up assays come after a bar, where shown).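 Rule for the calls, unless noted: active = mean inhibition above about 50% in the one-dose retest (limit read from the data); inactive = the rest.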

O=C1c2ccccc2NC(c2cnc3ccccc3n2)N1O (stereo not given)	SENP6 inh 72 | SENP8 conf inactive | SENP6 confirm inactive | SENP7 conf inactive | Casp3 SENP sel inactive | Luc interf inactive
O=C(NC1CCCCC1)c1cccnc1Sc1ccccc1	none
CCOc1cc(C=O)cc(N=Nc2cccc([N+](=O)[O-])c2)c1O	SENP6 inh 83.3, SENP8 block-1 82.1 (no result: Platelet DG rel) | SENP8 conf inactive | SENP6 confirm inactive | SENP7 conf inactive | Casp3 SENP sel inactive | Luc interf inactive
COCCN1C[C@@H](CO)O[C@@H](n2cnc3c(NCc4ccncc4)ncnc32)C1	none (no result: SENP6 inh, SENP8 block-1, SENP7 inh, Platelet DG rel)
O=S(=O)(Nc1cccc(S(=O)(=O)N2CCCCCC2)c1)c1ccc(F)cc1F	none (no result: Platelet DG rel)
Cc1ccc2nc(-c3ccc(NC(=O)CSCC(=O)O)cc3)sc2c1	SENP6 inh 82, SENP8 block-1 65 | SENP8 conf inactive | SENP6 confirm 66 | SENP7 conf 88 | Casp3 SENP sel 55 | Luc interf 68
CSc1ccccc1NC(=O)Nc1ccc(Cl)cc1	SENP8 block-1 92.3, SENP7 inh 95.8 | SENP8 conf inactive | SENP6 confirm 95.8 | SENP7 conf 100.7 | Casp3 SENP sel 85.1 | Luc interf 63.2
O=C(Nc1cccc(Cl)c1)c1nc[nH]c1C(=O)N1CCc2ccccc2C1	none (no result: Platelet DG rel)
O=C(COc1ccc(Cl)cc1Cl)Nc1cccc(-c2ccc(N3CCOCC3)nn2)c1	SENP7 inh 76 | SENP8 conf inactive | SENP6 confirm inactive | SENP7 conf inactive | Casp3 SENP sel inactive | Luc interf inactive
CC(=O)C1=CCC(c2ccccc2)N(S(=O)(=O)c2ccc(Cl)cc2)C1 (stereo not given)	none (no result: SENP6 inh, SENP8 block-1, SENP7 inh, Platelet DG rel)
O=C(CCCC(=O)OCC(=O)c1ccc(Cl)cc1)NC1CCCCC1	none
COc1ccc(C)cc1NC(=O)Nc1cccc(C(=O)O)c1	none
OCCC1CN(Cc2nc3ccccc3s2)CCN1CCc1ccccc1 (stereo not given)	none
COc1ccc(NC(=O)Nc2ccccc2SC)cc1	SENP6 inh 95.7, SENP8 block-1 92.0, SENP7 inh 97.6 | SENP8 conf 95.1 | SENP6 confirm 95.7 | SENP7 conf 100.6 | Casp3 SENP sel 95.6 | Luc interf inactive
Cc1cc(C(=O)Nc2ccc3c(c2)OCCO3)c2ccccc2n1	none
Cc1nc(N/N=C\c2ccc3c(c2)OCO3)sc1C	SENP6 inh 50 | SENP8 conf inactive | SENP6 confirm inactive | SENP7 conf 75 | Casp3 SENP sel inactive | Luc interf inactive
O=C(Nc1ccccc1)OCCOc1ccc(Cl)cc1Cl	none (no result: SENP6 inh, SENP8 block-1, SENP7 inh, Platelet DG rel)
COc1ccc(NC(=O)C=C(C)C)cc1Cl	SENP6 inh 94, SENP8 block-1 93 | SENP8 conf inactive | SENP6 confirm 94 | SENP7 conf 100 | Casp3 SENP sel 96 | Luc interf 94
COCC(=O)Nc1sc2c(c1C(=O)OC)CCCC2	none
CCN(CC)C(=O)CSc1ncnc2sccc12	none
CC1=NN(CCc2ccccn2)C(=O)CC1	none
CC(=O)Oc1cccc2c1C(=O)c1c(OC(C)=O)cc(C(=O)O)cc1C2=O	none
Cc1ccc(/C(N)=N/OC(=O)c2ccc3ccccc3c2)cc1	none
C=C(C)Cn1c(N2CCC(Cc3ccccc3)CC2)nc2c1c(=O)[nH]c(=O)n2C	SENP6 inh 98, SENP8 block-1 81 | SENP8 conf inactive | SENP6 confirm inactive | SENP7 conf inactive | Casp3 SENP sel inactive | Luc interf inactive
CN1CCCCCC1C(=O)N1CCC(N2CCC(C(=O)N3CCOCC3)CC2)CC1 (stereo not given)	none
Cc1cccc(NC(=S)NNC(=O)c2sccc2C)c1	SENP6 inh 82.9, SENP7 inh 64.6 | SENP8 conf 56.3 | SENP6 confirm 56.1 | SENP7 conf 74.9 | Casp3 SENP sel 67.4 | Luc interf 63.5
CC1CC(=O)Nc2ccccc2N1S(=O)(=O)c1cccc(Cl)c1 (stereo not given)	none
Cc1ccc(NC(=O)C2(C)CCN2C(=O)Cc2ccc(C(C)(C)C)cc2)cc1C (stereo not given)	none (no result: SENP6 inh, SENP8 block-1, SENP7 inh, Platelet DG rel)
